Measurements as given in PubChem BioAssay AID652067 (The Scripps Research Institute Molecular Screening Center, 2013).
Among all 370,000 compounds or so, about 5,400 (1.5%) were called active. Many of the other results were omitted from the sample, so actives are more common in it than they were. Unmarked numbers belong to inactive results.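 Rule for the calls: active = activation above the mean of all tested compounds plus 3 SD (cut at about 5.5% in these data); inactive = the rest.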

System: DAF-12 nuclear receptor (Haemonchus contortus)
Test: H. contortus DAF-12 nuclear receptor activators, primary screen, cell-based, luminescence, HEK293, lit1-tk-luc reporter (AID 652067);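 note: 100% = response to 3 µM Δ7-dafachronic acid high control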
Details: HEK293 hcDAF-12 lit1-tk-luc reporter, at 6.8 µM, stronger effect = higher value, 0% DMSO, 100% Δ7-dafachronic acid

SMILES	activation
Cc1nc2ccccc2n1CC(O)c1ccccc1 (stereo unspecified)	1.55%
O=S(=O)(c1ccccc1)N1CCC(c2nc3ccccc3o2)CC1	2.42%
CCc1ccc(-c2nnn(Cc3nc4ccccc4s3)n2)cc1	3.01%
C/C(=N\NC(=S)Nc1ccc(C)cc1)c1cc2ccccc2o1	-0.69%
Cc1cc(C)nc(NC(=S)N2CCN(c3ccc(C(F)(F)F)cn3)CC2)c1	-1.92%
Cn1ncc([N+](=O)[O-])c1C(=O)Nc1cc(Cl)ccc1Cl	-1.09%
O=C(O)c1c(NC(=O)N2CCCC2)sc2c1CCCC2	-0.22%
O=C1Nc2ccccc2C1=NN=Cc1ccco1	1.9%
CN(C)c1ccc(NC(=O)NC2CCCCN(Cc3ccc(Cl)cc3)C2=O)cc1 (stereo unspecified)	-0.06%
CC(C)Cn1c(CCC(=O)O)ccc1-c1cccs1	-0.34%
COC(=O)C1CN(Cc2ccc(F)cc2)CCS(=O)(=O)N1Cc1ccc(Cl)cc1 (stereo unspecified)	-1.27%
CC(C)CNc1cccc2c1S(=O)(=O)N(Cc1cn(Cc3ccccc3C(F)(F)F)nn1)Cc1ccccc1O2	-1.42%
O=C(NNC(=O)c1cc(S(=O)(=O)N2CCCCC2)ccc1Cl)c1ccccc1O	1.49%
COC(=O)[C@]12C[C@H](CC(=O)NCc3ccc(C)o3)C(=O)N(CCC3=CCCCC3)C1=C[C@H](C(C)(C)C)O[C@@H]2C	0.28%
COc1cc(SC)ccc1C(=O)Nc1nc(C)cs1	-4.3%
Cc1cc(NC(=O)Nc2ccccc2[N+](=O)[O-])no1	-0.4%
COC(=O)c1ccccc1NC(=O)CSc1n[nH]c(-c2ccncc2)n1	5.75% (active)
COc1cc(CN2CC(C)CC(C)C2)cc([N+](=O)[O-])c1O (stereo unspecified)	-3.15%
O=C(CN1CCCCCC1)Nc1ccc(Cl)cc1F	-0.52%
O=C(c1cc(-c2ccc(Cl)s2)nc2ccccc12)N1CCOCC1	-1.34%
COc1ccccc1OCC(=O)O/N=C(\N)c1ccccn1	7.16% (active)
CCOc1ccc(C2c3[nH]c4ccccc4c3CCN2Cc2cccn2-c2ncccn2)cc1 (stereo unspecified)	1.92%
COc1cc(/C=N/Nc2nc3ccccc3s2)ccc1O	11.4% (active)

SMILES	activation
COC(=O)C1=C(C)N(Cc2cccc(C(F)(F)F)c2)C(=NCc2cccc(C(F)(F)F)c2)NC1c1ccccc1C(F)(F)F (stereo unspecified)	-2.22%
N/C(=N\OC(=O)Cc1ccc([N+](=O)[O-])cc1)c1ccccn1	1.92%
COc1ccc2cc(C(=O)C3CCCN(C(=O)c4sc(C)nc4C)C3)ccc2c1 (stereo unspecified)	-2.25%
COC(=O)C1=C(C)N(Cc2cccc(C(F)(F)F)c2)C(=NCc2ccccc2)NC1c1ccccc1C(F)(F)F (stereo unspecified)	-0.61%
CNC(=O)c1sc(Nc2ccc(OCc3ccccc3)cc2)nc1C	-3.73%
COc1ccc(NCc2nnc(SCc3ccccc3)n2-c2ccc(OC)cc2)cc1	-1.98%
O=C(OCC(=O)N1CCOCC1)c1ccc2ccccc2c1	0.31%
Fc1ccc(-c2ccc(CNCc3ccccn3)o2)cc1Cl	0.05%
C[C@H](O)[C@@H]1CN2CCc3ccc(-c4ccc5c(c4)OCO5)cc3[C@@H]2C[C@@H]1N(C)C(=O)C1CCCCC1	-0.66%
Cc1[nH]c2ccccc2c1-c1ccc(Cl)nn1	-0.07%
COC(=O)C1CN(CCc2ccccc2)CCS(=O)(=O)N1Cc1cccc(Cl)c1 (stereo unspecified)	-1.52%
COc1ccc(C(=O)NN2C(=O)C3C(c4ccccc4)C=CC(c4ccccc4)C3C2=O)cc1 (stereo unspecified)	0.07%
O=C(c1cc(-c2ccccc2O)on1)N1CCCC1	7.33% (active)
c1ccc(-c2csc(N3CCc4ccccc4C3)n2)cc1	1.49%
Cc1ccc(-n2c(SCC(=O)Nc3cccc4ccccc34)nnc2-c2ccccn2)cc1	0.59%
COc1cccc(NC(=O)COC(=O)c2ccc3ccccc3n2)c1	4.16%
c1ccc2c(CCN3CCNC[C@H]3Cc3cccc4ccccc34)cccc2c1	-0.26%
CCOC(=O)C1CCN(C(=O)C(C)(C)NC(=O)Nc2ccc(F)c(F)c2)CC1	-0.52%
O=S(=O)(c1ccc2c(c1)OCCCO2)N1CCN(S(=O)(=O)c2c(F)cccc2F)CC1	-1.98%
O=[N+]([O-])c1ccc2c(c1)C(O)n1nc(-c3ccccc3)nc1S2 (stereo unspecified)	0.58%
O=[N+]([O-])c1ccc2nc(-c3ccccn3)[nH]c2c1	5.76% (active)
Nc1nc2c(ncn2[C@@H]2O[C@H](C(=O)N[C@H](Cc3ccccc3)C(=O)NCC3CCCCC3)[C@@H](O)[C@H]2O)c(=O)[nH]1	1.38%
COC(=O)[C@]12C[C@H](CC(=O)NCc3cccc4ccccc34)C(=O)N(CCc3ccc(OC)c(OC)c3)C1=C[C@H](C1CCCC1)O[C@@H]2C	-3.52%

SMILES	activation
COc1ccc(-c2cn3ccc(C)cc3n2)cc1	7.15% (active)
COc1ccccc1NC(=O)c1ccc(C)s1	9.1% (active)
CN1C[C@]2(C=C3CCCCC3n3c(=O)n(-c4ccccc4)c(=O)n32)N=C1NC(=O)c1ccccc1 (stereo partly specified)	-1.23%
CCC(=O)Nc1ccc2c(c1)C(=O)N(C)[C@@H]1CC[C@@H](CC(=O)NCCc3ccccc3)O[C@H]1CO2	0.81%
Cc1ccc(NC(=S)NNC(=O)CSc2nnc(SCc3ccccc3Cl)s2)cc1	0.49%
COc1cccc(N(C(=O)CNC(=O)c2ccco2)C(C(=O)NC2CCCCC2)c2cccnc2)c1 (stereo unspecified)	-0.65%
COc1ccccc1N(CC(=O)Nc1ccc(C)cc1Cl)S(=O)(=O)c1cccs1	-2.56%
O=C(CCCCCN1C(=O)C2C3C=CC(C3)C2C1=O)Nc1ccccn1 (stereo unspecified)	2.04%
CCOC(=O)C(=O)N(Cc1ccccc1)c1ccccc1C(=O)Nc1cc(OC)ccc1OC	-1.88%
CC(C)c1ccc(C(=O)NCCCc2ccccc2)cc1	2.26%
CCNC(=O)COC(=O)/C=C/c1c(C)nn(Cc2cccc(OC)c2)c1Cl	0.11%
CCC(C)(C)C1CCC(=NNC(=O)c2ccc(Br)o2)CC1 (stereo unspecified)	4.11%
COc1ccc(-c2c3c(=O)n(C)c(=O)n(C)c3cn2-c2cccc(OC)c2)cc1	7.44% (active)
CC(=O)Nc1ccc(NC(=O)COc2ccccc2C(=O)Nc2cccc(Cl)c2Cl)cc1	5.68% (active)
Cc1ccc(NC(=O)Cc2cccc(F)c2)c(S(=O)(=O)N2CCOCC2)c1	-1.13%
COc1ccc(N2CCN(CCNS(=O)(=O)c3ccc([N+](=O)[O-])cc3)CC2)cc1	-2.96%
COC(=O)[C@]12C[C@H](CC(=O)N3CCN(C(=O)C4CC4)CC3)C(=O)N(CCC3=CCCCC3)C1=C[C@H](C(C)C)O[C@@H]2C1CC1	-1.23%
Cc1ccc(NC(=O)c2cnc(SCC(=O)NCC3CCCO3)n(C)c2=O)cc1 (stereo unspecified)	5.83% (active)
C=CCN1C(=O)N(Cc2ccccc2)c2ccccc2S1(=O)=O	2.1%
O=C(CSc1nnc(-c2c[nH]c3ccccc23)o1)c1ccccc1	-0.49%
COc1ccc(-n2nnnc2SCC(=O)NCc2cccs2)cc1	-2.07%
NC(=O)CSc1c[nH]c2ccccc12	6.34% (active)
CC(=O)n1c(C=Nc2ccccc2)c(O)c2ccccc21	7.8% (active)

SMILES	activation
CCOc1ccc(OCc2ccc(C(=O)Nc3cccc(C)n3)o2)cc1	-1.6%
Cc1cccc(Nc2nnc(SCC(=O)c3c(N)n(C4CC4)c(=O)[nH]c3=O)s2)c1C	-1.19%
CCOC(=O)[C@@]12CN(C(=O)OC(C)(C)C)CC=C1N(Cc1ccc(OC)cc1)C(=O)[C@H]2CC(=O)NCc1ccc(OC)c(OC)c1	-1.83%
COC(=O)Cc1nnn2c1[C@H](C)[C@H](c1ccccc1Br)OCC2	-1.44%
C[C@@H]1COc2cccc(N3CCCC3)c2S(=O)(=O)N1C	-0.39%
CC(C)Cc1oc(C(=O)O)cc1CN	6.53% (active)
Cn1c(SCC(=O)c2cccs2)nnc1-c1ccco1	0.02%
COC(=O)c1cc2c(c3c4ccccc4n(S(=O)(=O)c4cccc(C)c4)c13)C(=O)N(Cc1ccccc1)C2	1.43%
COc1ccc(S(=O)(=O)Nc2ccc3c(c2)C(=O)N([C@H](C)CO)C[C@H](C)[C@@H](CN(C)C)OCCCC[C@H](C)O3)cc1	-1.41%
COc1ccc(C(=O)C[n+]2ccc(C)cc2)cc1	6.64% (active)
Cc1cc2nnc(SCC(=O)N3CCN(c4ccccc4)CC3)n2c(N)n1	-2.55%
C=C1C(C(C)C)N(C)C2=NC(c3ccccc3)CC(=O)N12 (stereo unspecified)	-1.26%
Cc1cccc(NC(=O)/C=C/c2ccc3c(c2)OCO3)n1	5.86% (active)
CC(C)CC(=O)N/C(N)=N/c1nc2ccccc2s1	8.5% (active)
Cc1ccc2nc(-c3cccnc3)c(NC3CCCC3)n2c1	-1.32%
Nc1nc2cc(Cl)ccc2n1N	-0.75%
CSc1ccc(C=Nn2c(-c3ccc(F)cc3)n[nH]c2=S)cc1	-0.55%
O=C(c1cnn(-c2ccc(Cl)cc2)c1)c1ccccc1O	6.75% (active)
CCOc1ccc(N(CC(=O)Nc2c(C)n(C)n(-c3ccccc3)c2=O)S(=O)(=O)c2ccc(Cl)s2)cc1	-1%
CC(=O)O[C@@]1(C(C)=O)CCC2[C@H]3C=C(C)C4=CC(=O)CC[C@@]4(C)C3CC[C@]21C (stereo partly specified)	-1.02%
O=C(N1CCOCC1)N(Cc1ccccc1)c1ccccn1	-1.16%
Cc1ccc(C)c(NC(=O)C(OC(=O)c2ccc(C)s2)c2ccccc2)c1 (stereo unspecified)	5.84% (active)
